Among the data in PubChem BioAssay (NCI) are growth values, retold here.

Structures are written as SMILES. Compounds without any hit were thinned out: in the full panel of roughly 83,000, 20% have a hit.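 Cell lines were cultured in 96-well plates, exposed to a single compound concentration, and assessed for percent growth 48 hours later.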 Unmarked numbers belong to inactive results. Active and inactive are the calls of the source. Rule for the calls: active = growth percent below 10; inactive = the rest.

Assay in all cases: NCI-60 one-dose screen, 48 h (100 = growth as untreated, 0 = no growth, -100 = all killed)
Holding throughout (conditions): 10 µM unless noted

For experiment [1], the system named is HCT-15 colon.
The test system of experiment [2] is SNB-75 CNS.
The test system of experiment [3] is SNB-19 CNS.
In experiment [4] the test system is U251 CNS.
Experiment [5] deals with PC-3 prostate.
Experiment [6] deals with SK-MEL-5 melanoma.
Experiment [7] relates to UACC-62 melanoma.
Experiment [8] deals with LOX IMVI melanoma.
Experiment [9] has as its system SK-MEL-28 melanoma.
For experiment [10], the system named is SK-MEL-2 melanoma.
The subject of experiment [11] is SN12C renal.
Experiment [12] relates to UO-31 renal.
The test system of experiment [13] is TK-10 renal.
Experiment [14] deals with ACHN renal.
The subject of experiment [15] is CAKI-1 renal.
The subject of experiment [16] is A498 renal.
The test system of experiment [17] is CCRF-CEM leukemia.
The test system of experiment [18] is MOLT-4 leukemia.
Experiment [19] deals with EKVX NSCLC.

With `CCCCNC(=O)NS(=O)(=O)c1ccc(N2N=C(c3ccc(C)cc3C)CC2c2ccc(OC)cc2)cc1` (configuration not stated), the growth in experiment [1] was 47%; in experiment [2], 85.4%; in experiment [3], 81.2%; in [4], 44.9%; in experiment [5] it was 50.1%; in experiment [6] it was 55.6%. For the same molecule, the growth in experiment [7] is 60%; in experiment [8] it was 56.2%; in experiment [9], 44.8%; in [10], 81.3%; in [11] it was 75%; in experiment [12] it was 59.7%. The growth in experiment [13] is 88.7%; in experiment [14], 64%; in experiment [15] it was 70.8%; in experiment [16] it was 52.9%; in [17], 54.3%; in experiment [18], 52.3%.
On to `N#Cc1ncc(-c2ccc(F)c(F)c2F)c(NC2CCCCCC2)n1`, for which the growth in [1] is 76.1%; in [2], 72.2%; in [3], 78.6%; in experiment [4], 59.1%; in [5], 75.7%; in experiment [6], 89.9%. Moreover, the growth is 71.2% in [7]; 84.6% in [8]; 94% in experiment [9]; 95.8% in experiment [10]; 78.2% in experiment [11]; 68.9% in experiment [12]. The growth in experiment [13] is 91.5%; in [14], 84.7%; in experiment [15] it was 79%; in experiment [16], 124%; in experiment [17], 33.4%; in experiment [18], 68.1%.
Consider `COc1ccc(S(=O)(=O)Nc2cc(/C=C\c3cc(OC)c(OC)c(OC)c3)cc(OC)c2OC)cc1OC`, for which the growth is 24.1% in experiment [1]; -4.59% (active) in experiment [2]; 40% in experiment [3]; 23.1% in [4]; 34.3% in [5]; 23.7% in experiment [6]. Besides, the growth in experiment [7] is 37.3%; in experiment [8], 48.2%; in experiment [9], 52.5%; in [10] it was 36.6%; in [11], 45%; in experiment [12] it was 40.7%. The growth in [13] is 73.4%; in experiment [14], 45.1%; in experiment [15], 24.4%; in [17], 9.18% (active); in experiment [18], 17.1%.
Take `O=C(O)C(Cc1ccccc1)N1C(=O)/C(=C/C(Cl)=C/c2ccc([N+](=O)[O-])cc2)SC1=S` (configuration not stated): the growth is 41.2% in experiment [1]; 43% in [2]; 32.2% in [3]; 8.38% (active) in [4]; 31.2% in [5]; 2.03% (active) in experiment [6]. Further, the growth in experiment [7] was -56.4% (active); in experiment [8], -74.2% (active); in [9], 3.14% (active); in experiment [10], 9.02% (active); in experiment [11], 8.76% (active); in experiment [12] it was 29.4%. In addition, the growth in experiment [13] is 50.1%; in experiment [14], 40.7%; in experiment [15] it was 6.47% (active); in experiment [17], 4.14% (active); in experiment [18] it was 0.405% (active).
Turning to `COc1ncc(-c2ccc3ncnc(Nc4cccc(Cl)c4)c3c2)cc1NS(=O)(=O)C1CC1`, the growth in experiment [1] is 27.6%; in experiment [2] it was -1.09% (active); in [3], 49.7%; in experiment [4], 59.9%; in experiment [5], 24.4%; in experiment [6] it was 37.3%. Besides, the growth is 25.1% in [7]; 34.8% in experiment [8]; 39.4% in experiment [9]; 36.5% in [10]; 12.3% in experiment [19]; 31.2% in experiment [11]. The growth in experiment [12] is 22.5%; in experiment [13] it was 1.03% (active); in experiment [14] it was 23.9%; in experiment [15] it was 27.8%; in experiment [16], 15.7%; in [17], 33.2%. For the same molecule, the growth in [18] is -0.986% (active).
In the case of `OCc1c(-c2ccccc2)nc2sccn12`, the growth is 97.2% in experiment [1]; 122% in experiment [2]; 85.5% in [3]; 95.6% in experiment [4]; 95.7% in experiment [5]; 80.2% in [6]. For the same molecule, the growth in experiment [7] is 101%; in experiment [8], 104%; in experiment [9], 122%; in [10], 108%; in experiment [19], 86.9%; in [11] it was 105%. The growth in experiment [12] is 94.8%; in experiment [13] it was 106%; in experiment [14], 98.4%; in experiment [15], 96.6%; in experiment [16], 95.9%; in experiment [17] it was 17.9%. Further, in experiment [18], the growth was 117%.
Consider `CN(C)C/C=C/C(=O)Nc1cc2c(Nc3cccc(Cl)c3F)ncnc2cc1OCCOC(F)F`, for which the growth is 21.8% in [1]; 1.35% (active) in [2]; 57.1% in experiment [3]; 50.3% in [4]; 40.2% in [5]; 73.4% in [6]. Further, the growth in [7] is 53.5%; in [8] it was 43.9%; in [9], 78.2%; in experiment [10], 70.1%; in experiment [19], 19.2%; in experiment [11] it was 12.6%. Besides, the growth in [12] was 16.1%; in experiment [13] it was 22.4%; in experiment [14], 4.97% (active); in experiment [15], 10.1%; in experiment [16], -14.5% (active); in experiment [17], 63.1%. Also, the growth in experiment [18] was 38.6%.
Consider `COc1cccc(-n2cc(-c3nc(Cl)c4ccccc4n3)nn2)c1`, for which the growth was 98.2% in experiment [1]; 72.3% in experiment [2]; 94% in [3]; 153% in experiment [4]; 97.5% in [5]; 95.1% in experiment [6]. Moreover, the growth in [7] is 97.4%; in [8] it was 109%; in [9], 95%; in experiment [10], 89.5%; in [11], 95.2%; in [12], 78.3%. Moreover, the growth is 105% in [13]; 112% in [14]; 99.1% in experiment [15]; 72.9% in experiment [16]; 103% in experiment [17]; 104% in experiment [18].
As for `CC(=O)Nc1ccc2c(c1)/C(=C\C=C/c1ccc([N+](C)(C)C)cc1)c1ccccc1-2`, the growth in experiment [1] was 89.1%; in [2], -1.84% (active); in experiment [3], 36.6%; in experiment [4], 26%; in [5], 68.4%; in experiment [6], 36.1%. Further, the growth was 100% in experiment [7]; 80.1% in [8]; 66.3% in [9]; 80.9% in [10]; 57.7% in experiment [19]; 16.6% in experiment [11]. For the same molecule, the growth in experiment [12] is 64.5%; in experiment [13] it was 103%; in experiment [14] it was 73.2%; in experiment [15], 65.8%; in experiment [16] it was 86%; in [17] it was 67.3%. The growth in experiment [18] was 63.6%.
Take `Cn1c(C(N)=O)cc2c1-c1nc(NC3CCCCC3)ncc1CCC2`: the growth is 90.5% in [1]; 104% in experiment [2]; 81.9% in experiment [3]; 83.8% in experiment [4]; 94.8% in [5]; 95% in experiment [6]. For the same molecule, the growth was 103% in experiment [7]; 89.6% in [8]; 97.4% in [9]; 105% in experiment [10]; 90.9% in experiment [11]; 67.2% in [12]. The growth is 89.4% in experiment [13]; 85.8% in [14]; 83.3% in experiment [15]; 46% in [16]; 93.9% in [17]; 85.1% in [18].
For `COc1ccc(/C=C2\Oc3cc(OCCN4CCCC4)ccc3C2=O)c(OC)c1`, the growth in [1] was 80.2%; in experiment [2], 93.2%; in experiment [3] it was 92.2%; in experiment [4], 76.5%; in experiment [5] it was 84.9%; in [6], 90.2%. Besides, the growth is 101% in experiment [7]; 81.2% in experiment [8]; 96.9% in experiment [9]; 101% in experiment [10]; 98.1% in experiment [19]; 92.2% in experiment [11]. For the same molecule, the growth in experiment [12] is 81.2%; in experiment [13], 115%; in [14] it was 95.7%; in experiment [15], 92.4%; in experiment [16], 88.5%; in experiment [18] it was 86.7%.
Consider `CNC(=O)c1cc(Oc2ccc3c(c2)sc2nc(-c4ccc(Cl)cc4)cn23)ccn1`, for which the growth is 83.6% in [1]; 47.9% in experiment [2]; 54% in experiment [3]; 69.5% in experiment [4]; 78.8% in experiment [5]; 87.4% in experiment [6]. Besides, the growth was 85.1% in experiment [7]; 87.4% in experiment [8]; 104% in [9]; 116% in [10]; 80.9% in [19]; 95.9% in experiment [11]. Moreover, the growth in experiment [12] is 85.7%; in experiment [13], 110%; in [14], 79.3%; in [15], 78.8%; in [16] it was 88.8%; in experiment [17], 93.6%. The growth in experiment [18] was 93%.
Turning to `O=C1c2ccccc2C(=O)c2c(N=Nc3sc(=O)[nH]c3S)cccc21`, the growth in experiment [1] is 94%; in experiment [2], 112%; in experiment [3], 93.4%; in experiment [4], 91.6%; in experiment [5], 89.9%; in [6], 93.4%. The growth in experiment [7] is 88.8%; in experiment [8] it was 84.9%; in [9], 110%; in experiment [10], 95.2%; in experiment [11], 100%; in experiment [12] it was 88.7%. Further, the growth was 138% in [13]; 102% in experiment [14]; 96.3% in [15]; 94.8% in [17]; 101% in experiment [18].
For the molecule `Cc1cc(Nc2nc(-c3ccncc3)nc3ccccc23)n[nH]1`, the growth in experiment [1] is 44.2%; in [2] it was -23.4% (active); in experiment [3], 95%; in experiment [4] it was 115%; in experiment [5], 61%; in experiment [6], 89.1%. Further, the growth in [7] was 55.3%; in experiment [8], 62.7%; in experiment [9], 69.1%; in [10], 57.6%; in [11], 61.6%; in experiment [12] it was 33.4%. In addition, the growth was 62% in experiment [13]; 40.2% in experiment [14]; -6.19% (active) in experiment [15]; 4.45% (active) in experiment [16]; 67.6% in experiment [17]; 60.5% in experiment [18].
For the molecule `COc1ccc(C2=CC(c3ccc(Oc4ccnc5cc(Cl)ccc45)c(OC)c3)c3c(nc(OC)[nH]c3=O)N2)cc1` (configuration not stated), the growth in [1] was 44.5%; in experiment [2], 73.1%; in [3] it was 75.1%; in [4] it was 67.7%; in [5] it was 54.9%; in experiment [6] it was 74.6%. Moreover, the growth is 51.9% in [7]; 52.7% in experiment [8]; 91.1% in experiment [9]; 91.9% in experiment [10]; 63.7% in experiment [11]; 56.5% in experiment [12]. For the same molecule, the growth is 98.5% in experiment [13]; 57.3% in experiment [14]; 82.9% in [15]; 69.6% in experiment [16]; 26.8% in experiment [17]; 7.77% (active) in experiment [18].
